High-throughput results from PubChem BioAssay.
ELG1 repair inh: qHTS screen for small molecules that inhibit ELG1-dependent DNA repair in human embryonic kidney (HEK293T) cells expressing luciferase-tagged ELG1; HEK293T ELG1-luciferase reporter, luminescence, 16 h; DNA damage induced by 5-fluorouridine; Potency, µM (doses to about 46.1 µM), without a hit: at the top dose activity change, negative = inhibition, hits mostly inhibitors; 330,000 compounds, 2.3% hits; also: % is scaled to controls: 0 for no effect and ±100 for the full control effect; nearly all actives have a fitted effect of over 55% in size
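Reporter activity after DNA damage by 5-fluorouridine is monitored. Compound-treated cells incubate 16 hr at 37 °C, then ONE-Glo is added for 30 min before luminescence reading.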
FLuc counter: qHTS profiling assay for firefly luciferase inhibitor/activator using purifed enzyme and Km concentrations of substrates (counterscreen for miR-21 project) | purified FLuc, Km substrates, luminescence inhibition | AID 588342, 2011 | Potency, µM (doses to about 57.5 µM), for the others: top-dose activity change, negative = inhibition, most hits filed as inhibitors | 360,000 compounds, 6.9% hits;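 also: plate controls were vehicle for no effect and reference inhibitor for full effect; nearly all actives have a fitted effect of over 55% in size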
Target sequence (P08659 whole entry, looked up): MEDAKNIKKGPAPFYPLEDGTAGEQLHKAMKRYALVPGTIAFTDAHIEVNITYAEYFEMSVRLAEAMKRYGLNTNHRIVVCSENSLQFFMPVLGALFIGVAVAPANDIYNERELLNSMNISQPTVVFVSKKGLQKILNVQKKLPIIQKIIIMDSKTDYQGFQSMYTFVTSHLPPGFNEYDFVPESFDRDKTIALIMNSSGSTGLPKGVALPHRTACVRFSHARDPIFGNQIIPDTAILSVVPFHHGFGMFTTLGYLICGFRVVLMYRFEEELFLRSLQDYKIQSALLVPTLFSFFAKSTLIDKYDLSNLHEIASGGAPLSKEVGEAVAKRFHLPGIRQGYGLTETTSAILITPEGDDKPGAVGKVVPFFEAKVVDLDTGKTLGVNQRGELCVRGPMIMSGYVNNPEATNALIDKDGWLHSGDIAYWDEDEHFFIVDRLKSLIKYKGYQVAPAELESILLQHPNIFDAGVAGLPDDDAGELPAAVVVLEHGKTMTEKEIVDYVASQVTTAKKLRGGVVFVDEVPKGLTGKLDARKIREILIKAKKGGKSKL
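Purified P. pyralis luciferase (10nM final) with 10uM D-luciferin and 10uM ATP (Km levels) in 50mM Tris acetate pH 7.5, 10mM Mg acetate, 0.01% Tween-20, 0.05% BSA; qHTS 6-point titration, ~60 µM downward; luminescence read.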
SMN2 splice enh: qHTS Assay for Enhancers of SMN2 Splice Variant Expression. AID 1458, 2008. HEK293 SMN2-luciferase splicing reporter, luminescence, 30-36 h. Potency, µM (highest dose often 46.1 µM), inactives show top-dose activity change, positive = activation, most hits filed as activators. 210,000 compounds, 2.8% hits; also: % of control where 0% means no effect; nearly all actives have a fitted effect of over 55% in size
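qHTS luciferase splicing reporter: luminescence rises when SMN2 exon 7 is included in transfected HEK293 cells. Compound exposure lasted 30-36 h at 37C, with 4.5 mM final sodium butyrate as control, followed by a ONE-Glo read.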
NPC1 promoter act: qHTS Assay for NPC1 Promoter Activators. Huh7 NPC1 promoter luciferase reporter, 24 h. Potency, µM (series often up to 9.22 µM), for the others: top-dose activation, actives largely listed as activators. 320,000 compounds, 2.4% hits. AID 485313, 2010; also: % of control where 0% means no effect; nearly all actives have a fitted effect of over 60% in size
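Stably transfected Huh7 (NPC1 promoter→luciferase), 1500 cells/well in Opti-MEM + 10% FBS, 2 h settle, then compound 24 h at 37 °C. Luminescence after 10 min with Amplite reagent.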
ELG1 genotox: qHTS screen for small molecules that induce genotoxicity in human embryonic kidney (HEK293T) cells expressing luciferase-tagged ELG1; HEK293T ELG1-luciferase reporter, luminescence, 16 h; Potency, µM (top dose mostly 46 µM), without a hit: at the highest dose activity change, positive = activation, most hits filed as activators; 330,000 compounds, 1.3% hits; AID 504466, 2011; also: % of control where 0% means no effect; nearly all actives have a fitted effect of over 60% in size
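HEK293T cells expressing luciferase-tagged ELG1 were treated with compound or DMSO for 16 hr at 37°C. Luciferase activity was then read after 30 min with ONE-Glo at room temperature; rising signal flags genetic stress.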
Rab9 promoter act: qHTS Assay for Rab9 Promoter Activators | 320,000 compounds, 2.8% hits | AID 485297, 2010 | Huh7 Rab9 promoter-luciferase reporter, luminescence, 24 h | Potency, µM (series often up to 9.22 µM), for inactives: at the highest dose activation, negative = inhibition, actives largely listed as activators; also: % of control where 0% means no effect; nearly all actives have a fitted effect of over 60% in size
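Measured in stably transfected Huh7 cells bearing a Rab9 promoter–luciferase construct: 24 h compound treatment at 37 °C, followed by luminescence detection.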
The depositor's hits bear a star; ? = inconclusive; . = no result shown; [ ] = dose if it differs, or a comment. The list is not random: actives were taken first. Their share in the collection is about 9.4%. Calls follow the shape of the dose curve; as a rule, active = well fitted curve in the direction sought with a large enough effect; inconclusive = small, poorly fitted or top-dose-only effect, or another doubt; inactive = no such curve, though single readings can be large; an effect the other way counts as inactive or inconclusive. Potency is read from the fitted curve at half-maximal effect.

SMILES	ELG1 repair inh	FLuc counter	SMN2 splice enh	NPC1 promoter act	ELG1 genotox	Rab9 promoter act
CCCc1nc2ccccc2c(C(=O)OC(C)C(=O)NCc2ccc3c(c2)OCO3)c1CC (centres undefined)	20.6µM*	1.0%	-8.6%	1.6%	-6.1%	-1.2%
Cc1sc2ncn(CC(=O)N(C)c3cccc(C(F)(F)F)c3)c(=O)c2c1S(=O)(=O)N1CCN(c2ncccn2)CC1	.	-12.8%	2.0%	.	.	.
CCN(CC(=O)NCc1ccc(F)cc1)Cc1nc2ccccc2c(=O)[nH]1	-29.3%	0.8%	-2.5%	0.2%	-0.3%	3.8%
CCOc1ccc(NC(=O)CN2CCN(Cc3ccccc3)S2(=O)=O)cc1	.	-8.3%	.	.	.	.
COc1ccc(N=Cc2oc3ccc4ccccc4c3c2O)cc1	?	?	12.6µM*	?	22.1%	3.16µM*
Nc1nc(Nc2ccccc2)nc(NCc2ccccc2)c1[N+](=O)[O-]	20.6µM*	-16.2%	.	-3.0%	5.4%	-1.1%
COc1ccc(Cn2nnc3c(=O)[nH]c(C4CCCN(C(=O)c5ccc(C)cc5)C4)nc32)cc1 (centres undefined)	.	-17.2%	-2.4%	.	.	.
CCc1ccc2oc(-c3ccc(C)c(NC(=O)Cc4ccccc4)c3)nc2c1	.	4.78µM*	23.1%	.	.	.
CC(=O)/C=C1\C(=O)N(C)c2ccccc21	.	.	.	-30.1%[46.1 µM]	.	-43.9%[46.1 µM]
COc1cc(OC)cc(C(=O)O/N=C(\N)c2ccncc2)c1	27.6%	?	-2.1%	2.1%	-1.6%	-2.0%
Nc1nc(SCCN2C(=O)c3ccccc3C2=O)n[nH]1	14.1%	-1.4%	13.9%	0.4%	0.1%	-7.5%
COc1ccc(-c2nc(C#N)c(NCc3ccc(C)cc3)o2)cc1OC	.	?	0.5%	.	.	.
O=C(NCC(c1ccco1)N1CCN(c2ccccc2F)CC1)c1ccc2c(c1)OCO2 (centres undefined)	13µM*	2.5%	.	1.4%	-6.3%	0.8%
O=C(O)c1ccc(NC2=Nc3cccc4cccc2c34)cc1	?	?	.	1.58µM*	11.5%	1.58µM*
C/C(=N/Nc1nc(-c2ccccc2)cc(-c2ccccc2)n1)c1ccc(N)cc1	8.2µM*	5.36µM*	?	0.5%	-3.9%	-8.5%
CC(C)(C)c1ccc(C(=O)N2CCC(C(=O)NCC3CCCO3)CC2)cc1 (centres undefined)	?	?	11.2µM*	28.1%	7.9%	?
Cc1ccnc(NC(=O)C2CC(=O)N(c3ccc4c(c3)OCCO4)C2)c1 (centres undefined)	?	4.78µM*	.	8.5%	0.517µM*	19.8%
CCOc1ccc(CCNC(=O)CCc2cn(Cc3ccc(C)cc3)c3ccccc23)cc1	.	-8.2%	.	.	.	.
CC(C)(C)c1ccc(NC(=O)c2c(F)cccc2Cl)cc1	?	16.9µM*	.	12.1%	6.9%	?
COc1ccc(-n2nnnc2SCC(=O)NC(=O)Nc2ccc3c(c2)OCCO3)cc1	?	19µM*	-15.9%	18.8%	?	27.3%
Cc1cc(NC(=O)c2cc(-c3ccncc3)nc3c(C)cccc23)no1	9.2µM*	1.9%	1.4%	-15.4%	-2.2%	-19.7%
Cc1[nH][nH]c(=O)c1N=Nc1ccccc1Cl	17.0%	15.1µM*	.	8.7%	11.8%	16.4%
CCOC(=O)C1OC1c1ccccc1 (centres undefined)	.	.	-6.2%	.	.	.
CN(C)c1ccc(C(=O)OCC(=O)NC2CCCCCC2)cc1	-17.5%	-2.8%	-5.2%	-4.1%	-7.2%	0.0%
Cc1cc(C)cc(NC(=O)Cn2cc(S(=O)(=O)NC(C)(C)C)c(S(=O)(=O)NC(C)(C)C)c2)c1	.	-0.9%	.	.	.	.
SMILES	ELG1 repair inh	FLuc counter	SMN2 splice enh	NPC1 promoter act	ELG1 genotox	Rab9 promoter act
CCOc1ccc2nc(NC(=O)CSc3nc4c(c(=O)n(C)c(=O)n4C)n3C(C)C)sc2c1	9.2µM*	-12.6%	-20.0%	1.3%	-12.3%	1.1%
O=C(O)c1cccc(NC(=S)N/N=C/c2ccccc2OCc2cccc(Br)c2)c1	3.7%	?	6.3%	-1.1%	2.9%	0.1%
COc1ccc(-n2nc(C(=O)c3cccs3)cc(-c3nc4ccccc4[nH]3)c2=N)cc1	?	-1.4%	?	-5.9%	23.1µM*	0.0%
NC(=Nc1ccc(Br)cc1)c1ccccc1	?	?	.	24.0%	?	20.1%
CCn1c(SCC(=O)c2ccc3c(c2)OCCO3)nnc1-c1ccco1	15.5%	8.49µM*	20.7%	1.5%	-1.2%	0.1%
COc1ccc(C(=O)NNc2ncnc3c2cnn3-c2ccc(C)cc2C)cc1	.	-10.9%	.	.	.	.
Cc1nc2ccccn2c1C(=O)N/N=C/c1ccc2c(c1)OCO2	?	12µM*	?	14.9%	?	21.2%
CC(C)(C)OC(=O)C[C@H]1C/C=C\C[C@@H](CC(=O)N(CCO)Cc2ccccc2)C(=O)N[C@H](Cc2c[nH]c3ccccc23)COC1=O	20.6µM*	.	.	.	-2.4%	.
COc1ccc(C(CC(=O)Nc2cccc(C)c2C)N2Cc3ccccc3C2=O)cc1 (centres undefined)	.	-15.8%	.	.	.	.
O=C(Nc1ccc2c(c1)OCO2)N1CCN(Cc2ccco2)CC1	?	0.953µM*	.	?	?	0.794µM*
Cc1ccc(CNC(=O)c2ccc3nc(N4CCCCC4)sc3c2)cc1	.	-1.8%	11.5%	.	.	.
CCOc1ccc(NC(=O)CSc2nc(NS(=O)(=O)c3ccc(C)cc3)cc(=O)[nH]2)cc1	7.3%	21.3µM*	.	-0.5%	-0.3%	1.3%
COc1ccccc1NCC(=O)c1ccc(C)c(C)c1	?	16.9µM*	.	2.3%	0.3%	-0.9%
CCOC(=O)C1(C)C=C(Nc2cccc(C(=O)O)c2)C(=O)N1c1ccccc1 (centres undefined)	.	23.9µM*	12.6µM*	.	.	.
CCCn1c(=O)c2sccc2n2c(CCCC(=O)NCCc3ccc(Cl)cc3)nnc12	.	-0.9%	.	.	.	.
Cc1ccc(-c2cc(C(=O)Nc3cc([N+](=O)[O-])ccc3C)no2)cc1F	.	-3.0%	.	.	.	.
COc1cc(OC)cc(C(=O)N[C@H](C(=O)Nc2nc(-c3ccc(OC)c(OC)c3)cs2)C(C)C)c1	20.6µM*	0.4%	.	-8.7%	-7.8%	-5.4%
CCCCNc1c(-c2cccc(SC3CCCCC3)c2)nc2ccc(Cl)cn12	?	-15.7%	.	-1.6%	-14.0%	0.9%
NC(N)=Nc1nc2cc([N+](=O)[O-])ccc2o1	?	?	.	-1.3%	10.2%	8.9%
COc1ccc2c(c1)c1c(c(=O)n(Cc3ccccc3)c(=O)n1CC(=O)Nc1ccc(C)cc1C)n2C	.	-0.4%	.	.	.	.
O=C(CSc1ccc(Cl)cc1)Nc1ccc(-c2nc3ccccc3[nH]2)cc1	?	-3.0%	7.94µM*	20.6%	16.4%	?
O=C(NCCC1=CCCCC1)c1ccc(Cl)cc1	?	1.35µM*	.	0.316µM*	?	0.282µM*
